21 compounds from the supplement of paper PMC6953052 can be followed below.

In all, about 1,700 compounds were measured (“fraction of GFP-LC3-positive cells (≥5 vesicles/cell)”: median about 0.058, highest 2% from about 0.59 on). Only a selection was taken, and the highest values are over-represented in it overall.

The experiment deals with CbCln3 +/+ GFP-LC3 cerebellar neuronal cells. Nature of the experiment: fraction of GFP-LC3-positive cells (≥5 vesicles/cell); higher = more autophagosome accumulation. The method in brief: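 In 384-well plates at 2 × 10^3 cells per well, GFP-LC3-expressing wild-type or mutant CbCln3 cerebellar cells took ~50 nL of compound in DMSO by pin transfer, in duplicate, for 24 h at 33 °C. Staining with Hoechst 33342 and LysoTracker Red over the final 30 min preceded fixation in 3.2% PFA and imaging of three fields per well at 10×. CellProfiler then counted GFP-LC3 vesicles in each cell, and out-of-focus images were dropped before the fraction of cells with 5 or more vesicles was averaged over duplicates.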
For the compound `CCOC(=O)C1=C(C)NC(=S)NC1c1cccc(O)c1` (stereo unspecified) [Monastrol], the “fraction of GFP-LC3-positive cells” value was determined as 0.199. The same measure for `CNC1(C)C2CCC(C2)C1(C)C.Cl` (stereo unspecified) [Mecamylamine hydrochloride]: 0.093; for `CN(Cc1cnc2nc(N)nc(N)c2n1)c1ccc(C(=O)NC(CCC(=O)O)C(=O)O)cc1` (racemic) [Amethopterin (R,S)]: 0.0411; for `CC(=O)Oc1ccc(C(c2ccc(OC(C)=O)cc2)c2ccccn2)cc1` [Bisacodyl]: 0.0605. Then `CC/C=C\C/C=C\C/C=C\C/C=C\CCCCC(=O)O` [6(Z), 9(Z), 12(Z), 15(Z)-Octadecatetraenoic acid], with 0.0591. The same measure for `CC(C(=O)O)c1ccc(-c2ccccc2)c(F)c1` (stereo unspecified) [Flurbiprofen]: 0.0432.

As to `Cl.O=C1CC2(CCCC2)CC(=O)N1CCCCN1CCN(c2ncccn2)CC1` [Buspirone hydrochloride], the “fraction of GFP-LC3-positive cells” value came out at 0.0334. `CC(C)[N+]1(C)[C@@H]2CC[C@@H]1CC(OC(=O)C(CO)c1ccccc1)C2.[Br-]` (stereo partly specified) [Ipratropium bromide]: the “fraction of GFP-LC3-positive cells” value is 0.0779.

As to `CC[C@]12CCCN3CCc4c(n(c5ccccc45)[C@](O)(C(=O)OC)C1)[C@@H]32` [Epivincamine], the “fraction of GFP-LC3-positive cells” value worked out at 0.0608.

As to `CC(=O)N(CC(O)CN(C(C)=O)c1c(I)c(C(=O)NCC(O)CO)c(I)c(C(=O)NCC(O)CO)c1I)c1c(I)c(C(=O)NCC(O)CO)c(I)c(C(=O)NCC(O)CO)c1I` (stereo unspecified) [Iodixanol], the “fraction of GFP-LC3-positive cells” value was determined as 0.0455.

For `COc1ccc2cc(C(C)C(=O)O)ccc2c1` (stereo unspecified) [Naproxen], the “fraction of GFP-LC3-positive cells” value came to 0.053. On to `CC(C)(C)C(=O)OCOC(=O)[C@@H]1N2C(=O)[C@@H](/N=C/N3CCCCCC3)[C@H]2SC1(C)C.Cl` [Pivmecillinam hydrochloride], for which the “fraction of GFP-LC3-positive cells” value was 0.0551. Then `C[N+]1(C)CCC(OC(=O)C(O)(c2ccccc2)C2CCCC2)C1.[Br-]` (stereo unspecified) [Glycopyrrolate], with 0.0526. The same measure for `CCCCC/C=C\C\C=C/C=C/C=C/[C@@H](O)[C@@H](O)CCCC(=O)O`: 0.0542; for `O=C(O)c1cccnc1` [Niacin]: 0.0475. Then `CC/C=C\C/C=C\C/C=C\C/C=C\C/C=C\C/C=C\CCC(=O)O`, with 0.0655. Regarding `CC/C=C\C/C=C\C/C=C\C/C=C\C/C=C\C/C=C\CCC(=O)O` [Docosahexaenoic acid (22:6 n-3)], the “fraction of GFP-LC3-positive cells” value was 0.0751.

For the compound `CC/C=C\C/C=C\C/C=C\C/C=C\C/C=C\C/C=C\CCC(=O)O` [Docosahexaenoic acid (22:6 N-3)], the “fraction of GFP-LC3-positive cells” value was determined as 0.0787. The same measure for `C[C@@H]1C[C@H]2[C@@H]3CCC4=CC(=O)C=C[C@]4(C)[C@@]3(F)[C@@H](O)C[C@]2(C)[C@@]1(O)C(=O)CO` [dexamethasone]: 0.0637.

In the case of `CCCCCCCC(=O)OC[C@H](CO)OC(=O)CCCCCCC` [1,2-Dioctanoyl-SN-glycerol], the “fraction of GFP-LC3-positive cells” value worked out at 0.058. Then `CCCCCCCC(=O)OC[C@H](CO)OC(=O)CCCCCCC`, with 0.0799.
